A collection of fitness landscapes (doi:10.1016/j.celrep.2020.107928)
In all, about 81,000 sequences were measured (“one-hybrid fitness for binding NBS DNA”: median about -0.1, highest 2% from about 0.36 on). Many of the other results were omitted from the sample, so the highest values are more common in it than they were.

B1: Caulobacter ParB omega fusion; a variant is named by its letters at X, in order, B8GW30 (parent)
chain: MESVVVGEPGMSEGRRGLGRGLSALLGEVDAAPAQAPGEQLGGSREAPIEILQRNPDQPRRTFREEDLEDLSNSIREKGVLQPILVRPSPDTAGEYQIVAGERAWRAAQRAGLKTVPIMVRELDDLAVLEIGIIENVQRADLNVLEEALSYKVLMEKFERTQENIAQTIGKSXSHVANXMRLLXLPDEVQSYLVSGELTAXHARAIAAAADPVALAKQIIEGGLSVRETEALARKAPNLSAGKSKGGRPPRVKDTDTQALESDLSSVLGLDVSIDHRGSTGTLTITYATLEQLDDLCNRLTRGI

Variants of: B1
Assay: one-hybrid fitness for binding NBS DNA (the Noc-binding site; scaled: cognate 1, non-cognate 0); higher = stronger binding
Conditions: with NBS DNA site
Outline: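 Bacterial one-hybrid selection in E. coli USO rpoZ- hisB- pyrF- with a HIS3 reporter carrying the site 19 bp from the promoter, screening Caulobacter ParB libraries with four specificity codons randomised (NNS). Cells grew 48 hours at 37°C on M9-minus-histidine plus 0.1 mM IPTG and 5 mM 3-AT. Plasmids before and after selection were Illumina-sequenced, three replicate libraries pooled, and variants under 10 reads dropped. Fitness is the log change in variant-to-wild-type read ratio, rescaled to cognate 1, non-cognate 0.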

Row | Variant | one-hybrid fitness for binding NBS DNA
1 | TYAY | ≤ 0.2
2 | MPCT | ≤ 0.2
3 | SIMW | ≤ 0.2
4 | VASM | ≤ 0.2
5 | GSLP | ≤ 0.2
6 | QIIS | ≤ 0.2
7 | QIRH | 0.44
8 | QIRS | 0.539
9 | QIRD | ≤ 0.2
10 | QIYS | 0.27
11 | QIRP | ≤ 0.2
12 | RWRF | ≤ 0.2
13 | LTWA | ≤ 0.2
14 | KKKG | ≤ 0.2
15 | AEER | ≤ 0.2
16 | QIVT | 0.236
17 | QLKT | 0.673
18 | QPKT | 0.201
19 | QAKT | 0.692
20 | QLVT | 0.276
21 | QWKT | 0.25
22 | QIKT | 0.574
23 | QCKT | 0.778
24 | QAVT | 0.296
25 | LDLK | ≤ 0.2
26 | AVEL | ≤ 0.2

Row | Variant | one-hybrid fitness for binding NBS DNA
27 | SLSN | ≤ 0.2
28 | QFKT | 0.388
29 | QSVT | 0.328
30 | QHKT | 0.732
31 | QFYT | ≤ 0.2
32 | QFVT | ≤ 0.2
33 | QHVT | 0.327
34 | QSKT | 0.699
35 | QEKT | ≤ 0.2
36 | QHIT | 0.349
37 | WSSW | ≤ 0.2
38 | LFHV | ≤ 0.2
39 | YELS | ≤ 0.2
40 | IALF | ≤ 0.2
41 | ESMD | ≤ 0.2
42 | RSFQ | ≤ 0.2
43 | RRDN | ≤ 0.2
44 | RRND | ≤ 0.2
45 | RRDH | 0.371
46 | RCDH | ≤ 0.2
47 | RCNN | ≤ 0.2
48 | RRNP | ≤ 0.2
49 | RRNH | 0.63
50 | RRNN | 0.493
51 | ANST | ≤ 0.2
52 | CRRH | ≤ 0.2

Row | Variant | one-hybrid fitness for binding NBS DNA
53 | RNTT | 0.215
54 | DAPG | ≤ 0.2
55 | GCTC | ≤ 0.2
56 | QTHI | 0.228
57 | QNEM | ≤ 0.2
58 | WTRW | ≤ 0.2
59 | TLWY | ≤ 0.2
60 | RRAC | 0.328
61 | RRFT | 0.777
62 | RRFQ | 0.267
63 | RRFG | 0.279
64 | RRAF | ≤ 0.2
65 | RRAT | 0.782
66 | SIPE | ≤ 0.2
67 | IQKV | ≤ 0.2
68 | PDCE | ≤ 0.2
69 | FSMS | ≤ 0.2
70 | QQNN | 0.231
71 | QQDT | 0.428
72 | QQNT | 0.596
73 | QQNP | ≤ 0.2
74 | QQDF | ≤ 0.2
75 | KQDT | ≤ 0.2
76 | VNKV | ≤ 0.2
77 | GVQT | ≤ 0.2
78 | RNWC | ≤ 0.2

Row | Variant | one-hybrid fitness for binding NBS DNA
79 | AVGK | ≤ 0.2
80 | QWGA | ≤ 0.2
81 | QMGA | 0.253
82 | QTGA | 0.466
83 | QSNA | 0.308
84 | QPNA | ≤ 0.2
85 | QTYA | 0.427
86 | QCNA | 0.369
87 | QLHA | ≤ 0.2
88 | QTHA | 0.441
89 | QHHA | 0.238
90 | QTLA | 0.329
91 | QTPA | ≤ 0.2
92 | LHCQ | ≤ 0.2
93 | VMLE | ≤ 0.2
94 | LRND | ≤ 0.2
95 | AEHT | ≤ 0.2
96 | QKAA | 0.319
97 | QTSA | 0.397
98 | QTCA | 0.378
99 | QLQA | 0.204
100 | QTQA | 0.432
101 | QSCA | ≤ 0.2
102 | QCCA | 0.326
103 | QTAA | 0.44
104 | QASA | ≤ 0.2

Row | Variant | one-hybrid fitness for binding NBS DNA
105 | QTFA | 0.301
106 | QCSA | 0.302
107 | QDQA | ≤ 0.2
108 | SFSC | ≤ 0.2
109 | PSTY | ≤ 0.2
110 | KYQS | ≤ 0.2
111 | AEHP | ≤ 0.2
112 | CVMI | ≤ 0.2
113 | VVAR | ≤ 0.2
114 | NSNP | ≤ 0.2
115 | SNRD | ≤ 0.2
116 | YAHR | ≤ 0.2
117 | QTVA | 0.317
118 | NTKA | ≤ 0.2
119 | QTIA | 0.224
120 | QSAA | 0.273
121 | QCWA | 0.205
122 | QPAA | ≤ 0.2
123 | QAWA | ≤ 0.2
124 | QCAA | 0.393
125 | QTKA | 0.708
126 | QTRA | 0.712
127 | QTWA | 0.367
128 | QTMA | 0.32
129 | NGIG | ≤ 0.2
130 | PFPE | ≤ 0.2

Row | Variant | one-hybrid fitness for binding NBS DNA
131 | GKAT | ≤ 0.2
132 | ATEG | ≤ 0.2
133 | TRRP | ≤ 0.2
134 | HLQN | ≤ 0.2
135 | QPTA | ≤ 0.2
136 | QCTA | 0.326
137 | QTNA | 0.505
138 | QKNA | 0.378
139 | QLNA | 0.219
140 | QTDA | 0.255
141 | QTTA | 0.399
142 | QINA | 0.21
143 | QKDA | ≤ 0.2
144 | ISCK | ≤ 0.2
145 | MLLV | ≤ 0.2
146 | LQRF | ≤ 0.2
147 | HHLI | ≤ 0.2
148 | LHQS | ≤ 0.2
149 | RINH | ≤ 0.2
150 | RWYR | ≤ 0.2
151 | RWDR | ≤ 0.2
152 | RSNH | 0.223
153 | RINR | 0.524
